Source: PubChem BioAssay (Tox21)
Records with an inconclusive call do not appear. Activity calls are given as the source filed them. Unless noted, calls follow the shape of the dose curve; as a rule, active = well fitted curve in the direction sought with a large enough effect in the repeat runs; inconclusive = weak or mixed curves; inactive = no such curve, though single readings can be large; an effect the other way counts as inactive or inconclusive.

Tests used:
[1] = qHTS assay to identify small molecule antagonists of the estrogen receptor beta (ER-beta) signaling pathway - cell viability counter screen (AID 1259382);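 also: HEK293T cells carrying ER-beta-UAS-bla reporter stimulated with estradiol; series mostly up to about 92 µM; nearly all actives have a fitted effect of over 55% in size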
In short: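 ER-beta-UAS-bla HEK293T cells (2,000/well, 2% charcoal-stripped FBS) were pre-incubated 6 hr at 37C, then given compound plus 1nM final 17-beta-estradiol for 16 hr. Viability was read in the same wells by CellTiter-Glo luminescence after 30 min at room temperature.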

[2] = target: Estrogen receptor (Homo sapiens) (UniProt P03372); assay: qHTS assay to identify small molecule agonists of the estrogen receptor alpha (ER-alpha) signaling pathway in the presence of an antagonist (AID 1259383; calls by dose curve; also: top concentration of the series differs between compounds; nearly all actives have a fitted effect of over 15% in size)
In short: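 VM7Luc4E2 cells (endogenous full-length ER-alpha, 4×ERE-luciferase) were precultured 5 days in phenol red-free medium with 10% charcoal-stripped FBS, given 10.0nM ICI-182,780 (final), then treated with compounds at 15 concentrations for 22hr at 37C; luminescence read with ONE-Glo.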

[3] = qHTS assay to identify small molecule agonists or antagonists of the thyroid stimulating hormone receptor (TSHR) signaling pathway - wild type cell line counter screen (AID 1259384; calls by dose curve)
In short: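 Wild-type HEK293 cells were plated 18 h at 37 C/5% CO2, pin-dosed with compound plus Ro20-1724 medium, held 30 min at room temperature, then given cAMP-d2 and anti-cAMP-cryptate; fluorescence was read after 1 h. Fifteen concentrations, triplicate.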

[4] = target: Thyrotropin receptor (Homo sapiens) (UniProt P16473); assay: qHTS assay to identify small molecule antagonists of the thyroid stimulating hormone receptor (TSHR) signaling pathway (AID 1259385; calls by dose curve; also: nearly all actives have a fitted effect of over 20% in size)
In short: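 TSHR-HEK293 cells were plated and held 18 h at 37C/5% CO2, then given compound plus Ro20-1724 and stimulated with TSH at 1.5 ng/mL final. After 30 min at room temperature, cAMP was detected with cAMP-d2/anti-cAMP-cryptate (1 h) by fluorescence.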

[5] = qHTS assay to identify small molecule agonists of the estrogen receptor alpha (ER-alpha) signaling pathway in the presence of an antagonist - cell viability counter screen (AID 1259386);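 also: series mostly up to about 92 µM; cells exposed to compounds for 22 h at 37 °C before the viability read; nearly all actives have a fitted effect of over 30% in size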
In short: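 VM7Luc4E2 cells (endogenous full-length ER-alpha, 4×ERE-luciferase) were held 5 days in phenol red-free medium with 10% charcoal-stripped FBS, plated, then given 10.0nM ICI-182,780 and compounds at 15 concentrations for 22hr at 37C; viability read by CellTiter-Fluor fluorescence.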

[6] = target: Progesterone receptor (Homo sapiens) (UniProt P06401); assay: qHTS assay to identify small molecule agonists of the progesterone receptor (PR) signaling pathway (AID 1346784; calls by dose curve; also: nearly all actives have a fitted effect of over 30% in size)
In short: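 Reporter assay, GripTite PR-UAS-bla HEK 293T cells: 16 hr exposure to DMSO-dissolved compounds at 37C, 5% CO2, in steroid-depleted (2% charcoal-stripped FBS) medium; beta-lactamase measured by FRET fluorescence.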

[7] = target: Progesterone receptor (Homo sapiens) (UniProt P06401); assay: qHTS assay to identify small molecule antagonists of the progesterone receptor (PR) signaling pathway (AID 1346795; active = well fitted inhibition curve with a large enough effect in the signal ratio in the repeat runs, not every such curve was filed as active; the % refers to the signal ratio)
In short: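 Stimulus R5020 at 1 nM final; cells HEK293T PR-UAS-bla; medium with 2% charcoal-stripped FBS; compound exposure 16 hr at 37C, 5% CO2; detection by FRET beta-lactamase substrate, 2 hr, room temperature.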

[8] = qHTS assay to identify small molecule agonists of the progesterone receptor (PR) signaling pathway - cell viability counter screen (AID 1346799; calls by dose curve; also: nearly all actives have a fitted effect of over 45% in size)
In short: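 Multiplexed viability read: CellTiter-Glo luminescence, 30 min RT, following LiveBLAzer FRET measurement on PR-UAS-bla HEK293T cells exposed to compounds 16 hr.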

[9] = qHTS assay to identify small molecule antagonists of the TGF-beta/Smad signaling pathway - cell viability counter screen (AID 1346824); also: nearly all actives have a fitted effect of over 50% in size
In short: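 SBE-bla HEK 293T cells were plated overnight at 37 C, then given compounds in DMSO plus TGF-beta1 (added as 0.25 ng/mL solution) for 5 hr. After the bla read, CellTiter-Glo was added to the same wells and luminescence read after 30 min at room temperature.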

[10] = qHTS assay to identify small molecule agonists of the TGF-beta/Smad signaling pathway - cell viability counter screen (AID 1346829); also: top concentration of the series differs between compounds; nearly all actives have a fitted effect of over 45% in size
In short: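 Cytotoxicity counter screen: CellTiter-Glo luminescence (30 min, room temperature) measured in the SBE-bla HEK 293T reporter wells after 5 hr compound treatment at 37 C and the 2 hr substrate step.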

[11] = qHTS assay to identify small molecule agonists of the TGF-beta/Smad signaling pathway (AID 1346859; active = well fitted activation curve with a large enough effect in the signal ratio in the repeat runs, not every such curve was filed as active; the % refers to the signal ratio; also: series mostly up to about 77 µM)
In short: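 Screening used HEK 293T SBE-bla cells at 4,000/well. Test agents: 5 hr, 37 C. Detection: FRET substrate, 2 hr RT, then excitation 405 nm with emissions at 460 and 530 nm.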

[12] = target: Thyrotropin-releasing hormone receptor (Homo sapiens) (UniProt P34981); assay: qHTS assay to identify small molecule antagonists of the thyrotropin-releasing hormone receptor (TRHR) signaling pathway (AID 1346877; active = well fitted inhibition curve with a large enough effect in the repeat runs, not every such curve was filed as active; also: series mostly up to about 51 µM)
In short: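 TRHR-expressing HEK293 cells were seeded, cultured 18 h at 37 °C, then loaded with calcium dye for 2 h. Compounds were pre-incubated 5 min at room temperature before 1 nM TRH (final) was added, and kinetic fluorescence was recorded for 3 min.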

[13] = target: Thyrotropin-releasing hormone receptor (Homo sapiens) (UniProt P34981); assay: qHTS assay to identify small molecule agonists of the thyrotropin-releasing hormone receptor (TRHR) signaling pathway (AID 1346891; calls by dose curve; also: series mostly up to about 58 µM)
In short: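 Readout was intracellular calcium fluorescence in TRHR-Hek293 cells. Cells were incubated 18 h, dye-loaded 2 h at 37 °C, and treated with compound in agonist mode.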

[14] = Human pregnane X receptor (PXR) small molecule agonists, qHTS cell viability counter screen (AID 1346977); also: nearly all actives have a fitted effect of over 50% in size
In short: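 In each well, the PXR reporter HepG2 line was checked for viability: CellTiter-Fluor reagent added 23hr post-dosing, fluorescence read after 1hr incubation at 37C.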

[15] = Caspase-3/7 induction in HepG2 cells by small molecules, qHTS assay (AID 1346978); also: nearly all actives have a fitted effect of over 15% in size
In short: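 Wild-type HepG2 cells (2,000/well) were settled 5 h at 37 C, 5% CO2, then exposed to compounds in DMSO for 17 h. Caspase-3/7 activity was read by luminescence 30 min after adding Caspase-Glo 3/7 reagent at room temperature.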

[16] = Caspase-3/7 induction in CHO-K1 cells by small molecules, qHTS cell viability counter screen (AID 1346979); also: nearly all actives have a fitted effect of over 35% in size
In short: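 Following a 5hr settling period, CHO-K1 cells at 1,500 per well received DMSO-dissolved compounds. Cell viability was quantified 16hr later by CellTiter-Fluor fluorescence, measured after 1hr with reagent at 37C.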

[17] = Caspase-3/7 induction in CHO-K1 cells by small molecules, qHTS assay (AID 1346980); also: nearly all actives have a fitted effect of over 15% in size
In short: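 Wild-type cells were seeded at 1,500 per well and settled 5 hr at 37 C, 5% CO2, then exposed to DMSO-dissolved compounds for 17 hr. Caspase-Glo 3/7 reagent was added, and luminescence was read after 30min at room temperature.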

[18] = Caspase-3/7 induction in HepG2 cells by small molecules, qHTS cell viability counter screen (AID 1346981); also: series mostly up to about 92 µM; nearly all actives have a fitted effect of over 30% in size
In short: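 Wild-type HepG2 cells (2,000/well) were allowed to settle for 5 hr at 37 C, 5% CO2, then dosed with compounds in DMSO by pin transfer. After 16 hr at 37 C, CellTiter-Fluor was added and fluorescence read 1 hr later.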

[19] = qHTS assay to identify small molecule antagonists of the progesterone receptor (PR) signaling pathway - cell viability counter screen (AID 1346798); also: series mostly up to about 92 µM; nearly all actives have a fitted effect of over 50% in size
In short: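 In the same plates used for the beta-lactamase readout, cell viability of compound- and R5020-treated PR-UAS-bla HEK293T cells (16 hr, 37C) was assessed by CellTiter-Glo luminescence.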

Measured: Potency

Chain of Thyrotropin-releasing hormone receptor (Homo sapiens) (P34981 whole entry, looked up): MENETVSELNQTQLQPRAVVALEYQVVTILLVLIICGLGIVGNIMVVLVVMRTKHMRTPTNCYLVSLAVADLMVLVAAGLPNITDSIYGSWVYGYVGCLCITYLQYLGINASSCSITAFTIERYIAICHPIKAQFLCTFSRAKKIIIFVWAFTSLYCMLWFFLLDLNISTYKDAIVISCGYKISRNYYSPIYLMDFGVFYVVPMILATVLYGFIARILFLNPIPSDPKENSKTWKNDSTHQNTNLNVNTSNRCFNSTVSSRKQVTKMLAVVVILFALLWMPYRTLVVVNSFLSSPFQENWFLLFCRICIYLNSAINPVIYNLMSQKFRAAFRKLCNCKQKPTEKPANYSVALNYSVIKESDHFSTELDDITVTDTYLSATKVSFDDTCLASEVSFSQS
Chain of Thyrotropin receptor (Homo sapiens) (P16473 whole entry, looked up): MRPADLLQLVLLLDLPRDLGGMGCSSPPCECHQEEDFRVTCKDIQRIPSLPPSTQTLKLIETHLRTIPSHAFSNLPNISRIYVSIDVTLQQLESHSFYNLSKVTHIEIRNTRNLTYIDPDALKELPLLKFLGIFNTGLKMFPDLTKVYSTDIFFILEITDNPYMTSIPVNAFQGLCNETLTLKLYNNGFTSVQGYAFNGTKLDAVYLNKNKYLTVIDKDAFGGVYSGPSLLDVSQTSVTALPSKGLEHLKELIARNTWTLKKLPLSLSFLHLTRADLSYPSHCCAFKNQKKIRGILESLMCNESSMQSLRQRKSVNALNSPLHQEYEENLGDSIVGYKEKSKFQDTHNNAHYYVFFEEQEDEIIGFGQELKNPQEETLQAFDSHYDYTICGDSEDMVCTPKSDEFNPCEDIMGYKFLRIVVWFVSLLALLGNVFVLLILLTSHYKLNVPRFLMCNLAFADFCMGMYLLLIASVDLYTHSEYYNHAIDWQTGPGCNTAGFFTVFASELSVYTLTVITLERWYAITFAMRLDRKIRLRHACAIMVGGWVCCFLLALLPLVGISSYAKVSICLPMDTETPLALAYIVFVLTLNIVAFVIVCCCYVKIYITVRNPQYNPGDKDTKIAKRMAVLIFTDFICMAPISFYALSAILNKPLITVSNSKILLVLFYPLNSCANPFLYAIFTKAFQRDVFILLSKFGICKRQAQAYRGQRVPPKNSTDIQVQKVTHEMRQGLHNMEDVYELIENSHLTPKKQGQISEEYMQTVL
Chain of Progesterone receptor (Homo sapiens) (P06401 whole entry, looked up): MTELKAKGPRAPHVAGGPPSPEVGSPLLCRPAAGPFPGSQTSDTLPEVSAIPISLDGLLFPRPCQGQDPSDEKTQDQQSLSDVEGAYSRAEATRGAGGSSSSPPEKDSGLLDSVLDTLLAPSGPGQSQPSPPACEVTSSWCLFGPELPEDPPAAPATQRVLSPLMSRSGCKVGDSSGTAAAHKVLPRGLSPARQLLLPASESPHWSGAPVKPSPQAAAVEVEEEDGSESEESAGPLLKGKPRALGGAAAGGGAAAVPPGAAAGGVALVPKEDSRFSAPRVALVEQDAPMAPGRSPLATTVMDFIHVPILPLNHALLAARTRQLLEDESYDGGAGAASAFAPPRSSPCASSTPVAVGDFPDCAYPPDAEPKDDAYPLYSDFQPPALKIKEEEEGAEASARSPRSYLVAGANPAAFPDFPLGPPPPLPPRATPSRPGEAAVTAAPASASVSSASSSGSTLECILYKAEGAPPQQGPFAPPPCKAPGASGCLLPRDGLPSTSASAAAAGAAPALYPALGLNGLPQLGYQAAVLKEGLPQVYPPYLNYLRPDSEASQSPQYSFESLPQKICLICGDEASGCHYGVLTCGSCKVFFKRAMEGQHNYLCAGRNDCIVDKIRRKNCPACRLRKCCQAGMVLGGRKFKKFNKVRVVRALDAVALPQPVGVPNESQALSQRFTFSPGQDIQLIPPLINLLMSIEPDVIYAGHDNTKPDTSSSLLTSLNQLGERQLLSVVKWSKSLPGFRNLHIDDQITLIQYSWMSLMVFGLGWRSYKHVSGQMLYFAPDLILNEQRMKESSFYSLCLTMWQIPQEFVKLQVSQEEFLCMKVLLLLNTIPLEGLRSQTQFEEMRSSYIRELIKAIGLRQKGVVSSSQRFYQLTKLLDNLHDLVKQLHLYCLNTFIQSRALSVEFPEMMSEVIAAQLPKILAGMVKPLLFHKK
Chain of Estrogen receptor (Homo sapiens) (P03372 whole entry, looked up): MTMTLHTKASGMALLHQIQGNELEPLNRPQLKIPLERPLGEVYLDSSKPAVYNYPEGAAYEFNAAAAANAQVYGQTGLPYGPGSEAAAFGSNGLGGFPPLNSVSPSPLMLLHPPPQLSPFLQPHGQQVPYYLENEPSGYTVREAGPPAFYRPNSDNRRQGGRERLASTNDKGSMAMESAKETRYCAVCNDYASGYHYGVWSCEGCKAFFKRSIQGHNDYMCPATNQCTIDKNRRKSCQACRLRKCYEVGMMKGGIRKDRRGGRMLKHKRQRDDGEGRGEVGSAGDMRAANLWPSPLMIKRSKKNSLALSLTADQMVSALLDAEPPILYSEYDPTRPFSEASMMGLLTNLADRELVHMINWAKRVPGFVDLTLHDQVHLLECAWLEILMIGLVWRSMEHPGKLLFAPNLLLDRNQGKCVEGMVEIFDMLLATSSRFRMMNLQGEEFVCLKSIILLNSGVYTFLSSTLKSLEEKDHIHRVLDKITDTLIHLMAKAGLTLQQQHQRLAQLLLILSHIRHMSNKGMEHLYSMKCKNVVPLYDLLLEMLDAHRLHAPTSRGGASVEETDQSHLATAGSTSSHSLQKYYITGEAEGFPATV

Cc1ccccc1C(N)=O
not listed: [19]
inactive: all other assays above

O=C(CCCCC(=O)Nc1c(I)cc(I)c(C(=O)O)c1I)Nc1c(I)cc(I)c(C(=O)O)c1I
not listed: [14] | [16] | [19]
inactive: all other assays above

O=C(CCCl)NCCc1ccccc1
not listed: [19]
inactive: all other assays above

CCNC(=O)NCc1cccc(Cl)c1
not listed: [7] | [9] | [12] | [13]
inactive: all other assays above

CCN1CCCC1CN (stereo not given)
not listed: [8] | [9]
inactive: all other assays above

CCCCOC(=O)[C@H](C)O
not listed: [7] | [19]
inactive: all other assays above

OCC1CCC(CO)CC1 (stereo not given)
not listed: [9] | [12] | [13] | [19]
inactive: all other assays above

C=CC(=O)OCC1CCCO1 (stereo not given)
not listed: [7] | [19]
inactive: all other assays above

CC(=O)O[C@@H]1CC2CCC1(C)C2(C)C (stereo not given in full)
not listed: [2]
inactive: all other assays above

CC(C)NCC(O)c1ccc2ccccc2c1 (stereo not given)
not listed: [2] | [14] | [19]
inactive: all other assays above

CC/C(C)=N\O[Si](C)(O/N=C(\C)CC)O/N=C(\C)CC
not listed: [3] | [4] | [7] | [9] | [12] | [13] | [18]
inactive: all other assays above

CCCCSCCCC
not listed: [2] | [16]
inactive: all other assays above

CC(C)OC(=O)OCOP(=O)(CO[C@H](C)Cn1cnc2c(N)ncnc21)OCOC(=O)OC(C)C
not listed: [3] | [4] | [8] | [12] | [13]
inactive: all other assays above
